Data on 93 compounds can be found in PubChem BioAssay AID686940 (The Scripps Research Institute Molecular Screening Center, 2013).

The whole screen tested about 370,000 compounds, of which about 2,600 (0.7%) were called active. The full list was thinned out, with actives kept by preference. Unmarked numbers belong to inactive results.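 The calls were made as follows: active = inhibition above a per-plate cutoff, mean inhibition of test wells between control levels plus 3 SD (cut at about 38% in these data); inactive = the rest.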

COUP transcription factor 2 (Homo sapiens), sequence (P24468 whole entry, looked up): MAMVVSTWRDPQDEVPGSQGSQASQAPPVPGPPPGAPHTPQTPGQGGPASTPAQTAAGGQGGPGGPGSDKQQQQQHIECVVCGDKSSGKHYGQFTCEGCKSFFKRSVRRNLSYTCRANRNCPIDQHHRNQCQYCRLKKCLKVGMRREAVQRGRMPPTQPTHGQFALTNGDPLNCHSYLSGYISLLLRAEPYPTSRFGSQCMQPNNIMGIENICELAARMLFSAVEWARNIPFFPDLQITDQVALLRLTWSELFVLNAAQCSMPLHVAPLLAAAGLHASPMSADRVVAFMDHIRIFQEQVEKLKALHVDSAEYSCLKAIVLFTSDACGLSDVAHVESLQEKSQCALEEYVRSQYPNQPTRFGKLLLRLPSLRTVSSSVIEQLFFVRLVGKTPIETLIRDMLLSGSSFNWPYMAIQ

This test concerns the target COUP transcription factor 2 (Homo sapiens) (UniProt P24468). Briefly: NR2F2 transcriptional activity inhibitors, primary screen, cell-based, luciferase reporter, HEK293T, luminescence (AID 686940).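 Also: cells cotransfected with COUP-TFII expression vector driving the NGFI-A reporter; 0% = median of COUP-TF2 test wells and 100% = reporter-only cells.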 The settings on record: HEK293T NGFI-A luciferase reporter, at 8.6 µM, hits give high values.
One may read the inhibition as the drop in the measured response relative to a control, in per cent. With `COc1ccc(C#CCNCc2ccc(OC)cc2OC)cc1`, the inhibition is -3.51%. Then `CN(CCc1ccccc1)C(=O)Cn1nc(-c2ccccc2)ccc1=O`, with 2.95%. The same measure for `CCC(=O)c1c(CC)c2n3c1=CC[C@H]3CC(Br)C=2` (stereo partly drawn): 6.74%; for `COc1ccc(CC(=O)Nc2nc(-c3ccc(F)c(F)c3)cs2)cc1OC`: 64.1% (active). Take `O=C(c1ccco1)N(Cc1nc2ccccc2c(=O)[nH]1)C1CCCC1`: the inhibition is -0.35%. Consider `O=C(NC1CCCCN(Cc2cccc(C(F)(F)F)c2)C1=O)c1ccccc1I` (stereo not drawn), for which the inhibition is 22.4%. In the case of `COC1=C[C@H](C(=O)NCCNC(C)=O)[C@H](C)[C@@H](c2ccccc2)CC1=O`, the inhibition is 12%. As to `CCCCn1c(SCc2ncc(-c3ccccc3)o2)nc2cc(S(N)(=O)=O)ccc21`, the inhibition is 47% (active). The same measure for `O=C(NCCc1c[nH]c2ccccc12)OCc1cn(-c2c(F)cccc2F)nn1`: -1.45%. The same measure for `Cc1ccc(NC(=O)C2CC(=O)N(c3ccc4c(c3)OCCO4)C2)cc1S(=O)(=O)N1CCCCCC1` (stereo not drawn): 42.3% (active). For the compound `CCOC(=O)[C@]12CCCCC/C=C\1N(Cc1ccc(OC)cc1)C(=O)[C@H]2CC(=O)N1CCOCC1`, the inhibition is 13.5%. Take `O=C1NC[C@H](CCCCN2C[C@H](Cc3ccccc3)N(Cc3ccccc3)C(=O)C2=O)N(CCc2ccc(O)cc2)C1=O`: the inhibition was -7.95%.

Regarding `Cc1ccc(NC(=O)CN(C)CC(=O)Nc2cccc(F)c2)cc1[N+](=O)[O-]`, the inhibition is 58.8% (active). The same measure for `O=C(Nc1cc(F)cc(F)c1)OC1CCC12CCC(c1ccccc1)CC2` (stereo not drawn): 19%; for `COc1cccc2c1C(=O)c1c(O)c3c(c(O)c1C2=O)CC(O)(C(C)=NNC(=O)c1ccc(Cl)c(Cl)c1)CC3OC1CC(N)C(O)C(C)O1` (stereo not drawn): 52.1% (active). The same measure for `C=CCn1c(C)cc(C2=NNC(=NCC)SC2)c1C`: 94.5% (active); for `CCC(c1ccc(NC(=O)OC(C)(C)C)cc1)c1cc(OC)cc(OC)c1` (stereo not drawn): 20%.

For the compound `O=C(OC12CCCN(C1)/C(=C/c1cccnc1)C2)C1CCCC1` (stereo not drawn), the inhibition is 0.25%.

In the case of `Cc1ccc(C)c(S(=O)(=O)N2CCN(c3ncnc4sccc34)CC2)c1`, the inhibition was 61.2% (active). The same measure for `COc1ccccc1CNCc1cccs1`: 9.93%. The same measure for `COc1ccc(N2CCN(CCNS(=O)(=O)c3ccc(C(C)(C)C)cc3)CC2)cc1`: 2.21%; for `Cc1cc(C)cc(NC(=O)N2CCC(N(C)CCC(C)C)CC2)c1`: 1.48%. As to `Fc1ccc2nc(COCc3nc4ccc(F)cc4[nH]3)[nH]c2c1`, the inhibition is -29.3%. Consider `COC(=O)C1CN(Cc2cn(Cc3ccc(F)cc3)nn2)CCS(=O)(=O)N1Cc1ccc(Cl)cc1` (stereo not drawn), for which the inhibition was 7.03%.

As to `CN(C)S(=O)(=O)c1cccc(C(=O)N/N=C\c2ccco2)c1`, the inhibition was 2.18%. Then `C=CCN1[C@@H](Cc2ccccc2)COc2cccc(N3CCSCC3)c2S1(=O)=O`, with 5.82%; and `O=[N+]([O-])c1ccc(N2CCN(c3ccc(F)cc3)CC2)cn1`, with -9.2%; and `CC(NC(=O)CCC(=O)N1CCN(S(=O)(=O)c2ccc(Cl)cc2)CC1)c1ccccc1` (stereo not drawn), with -14.9%. Then `Cn1nccc1C(=O)NC1CCCc2c1cnn2-c1ccc(F)cc1F` (stereo not drawn), with 60.9% (active).

On to `COc1cc(C(=O)NCc2nnc(SCC(=O)c3ccc(Cl)cc3)o2)cc(OC)c1OC`, for which the inhibition was 7.38%. For the compound `CCOC(=O)[C@]12CCCC=C1N(Cc1ccc(OC)cc1)C(=O)[C@@H]2CC(=O)NCc1cccs1`, the inhibition is 6.16%. The same measure for `CCCCNC(=O)C[C@H]1C[C@@]2(C(=O)OC)C(=C[C@H](COCc3ccccc3)O[C@@H]2C)N(Cc2ccc(Cl)cc2Cl)C1=O`: 1.56%; for `COc1ccc(-c2nn(C)c(=O)c3ccccc23)cc1NC(=O)COc1ccccc1`: -20.3%; for `CC(C)(C)OC(=O)NCCc1ccccc1/C=C/S(=O)(=O)NCc1ccc(F)cc1`: 13.2%. Then `O=C(NC1CCCCN(Cc2ccc(Cl)cc2)C1=O)c1ccc(Br)cc1` (stereo not drawn), with 12.4%; and `N=C(N)SCc1cccc2ccccc12`, with 38.5% (active). The same measure for `CC(=O)Nc1c(-c2ccc(C)cc2)nc2ccc(Cl)cn12`: -17.9%; for `COc1ccnc(NC(=S)N2CCN(c3ncc(C(F)(F)F)cc3Cl)CC2)c1`: -6.96%.

For the compound `O=C(CSc1nc2ccccc2nc1N1CCCCC1)N1CCN(S(=O)(=O)c2cccc([N+](=O)[O-])c2)CC1`, the inhibition was -2.12%.

With `O=C(COc1ccccc1)Nc1ccc(N2CCN(C(=O)c3cccs3)CC2)cc1`, the inhibition was -0.29%. As for `O=C(CNS(=O)(=O)c1ccccc1F)N1CCN(c2ccccn2)CC1`, the inhibition is 8.7%. The same measure for `Cc1ccc(-c2nc(CS(=O)CC(=O)NC3CCCC3)c(C)o2)cc1` (stereo not drawn): 12.9%. Then `CSc1ccc(C=Nn2c(-c3ccc(F)cc3)n[nH]c2=S)cc1`, with -7.74%; and `Cc1ccc(S(=O)(=O)N2CCCCC2)cc1C(=O)N(C)CC(=O)Nc1cccc(F)c1`, with -3.43%. Take `O=S1(=O)c2c(NCc3ccco3)cccc2Oc2ccccc2CN1Cc1cn(Cc2cccc(C(F)(F)F)c2)nn1`: the inhibition was -1.36%. Regarding `Cc1ccc(-n2c(SCC(=O)Nc3cccc4ccccc34)nnc2-c2ccco2)cc1`, the inhibition was 6.67%. Take `Cc1c(C)c2cc3c4c(oc3c(C)c2oc1=O)CCCC4`: the inhibition is -4.7%. In the case of `CCc1cc2c(NC3CCCC3)ncnc2s1`, the inhibition is 39.9% (active). The same measure for `COc1cccc(N2CCN(CC(=O)N(C)Cc3ccc(F)cc3)CC2)c1`: 1.56%. The same measure for `CC(c1c[nH]c2ccccc12)c1c(-c2ccccc2)n(C)c2ccccc12` (stereo not drawn): 0.69%. Consider `O=C(NCCSCc1ccccc1)c1ccc(Cl)c(S(=O)(=O)N2CCOCC2)c1`, for which the inhibition was 11%.

Take `FC(F)(F)c1cccc(Cn2ccc3ccc(-c4ccc5ccn(Cc6ccccc6)c5c4)cc32)c1`: the inhibition was 6.43%. The same measure for `CC(C)CSc1nnc(-c2cccnc2)n1Cc1ccccc1`: 9.79%; for `COc1cccc(Cn2cc(COC(=O)Nc3ccc(F)cc3)nn2)c1`: -23.7%. Then `CCOC(=O)C1CCN(C(=O)C(C)(C)NC(=O)Nc2ccccc2Cl)CC1`, with 25.7%.

As for `Cc1ccc2nc(-c3ccc(Br)cc3)cn2c1`, the inhibition is 46.6% (active). In the case of `Cc1ccc(S(=O)(=O)N(C)CC(=O)N2CCc3ccccc32)cc1`, the inhibition is -12.3%. The same measure for `CCCCn1c(SCC(=O)N2CCCC2=O)nc2cc(S(N)(=O)=O)ccc21`: -5.45%; for `COc1cc(F)ccc1-c1cc(C(=O)NCC2CCCCC2)[nH]n1`: -27.9%; for `O=S(=O)(c1ccc2c(c1)OCCCO2)N1CCN(S(=O)(=O)c2c(F)cccc2F)CC1`: 9.89%. In the case of `CCN1/C(=C\c2ccc3ccccc3[n+]2CC)Sc2cc(C)ccc21`, the inhibition was 73% (active). In the case of `O=C(NCc1cccc(C(F)(F)F)c1)c1cccc(S(=O)(=O)N2CCN(Cc3ccccc3)CC2)c1`, the inhibition was -3.7%. The same measure for `C=CCN1C(=O)[C@H](CC(=O)NCCCN2CCCC2=O)[C@@]2(C(=O)OCC)CCCC=C12`: -4.55%.

In the case of `COc1ccc(NC(=O)C2(C)Cc3c(-c4cccc(NC(C)=O)c4)ccnc3O2)cc1OC` (stereo not drawn), the inhibition is -4.02%. Then `O=C(CSc1nnc(-c2cccc(Cl)c2)n1Cc1ccco1)Nc1ccc(OCc2ccccc2)cc1`, with -14.7%. As for `COc1ccc(CCNC(=O)COC(=O)Cc2cc(OC)c(OC)c(OC)c2)cc1`, the inhibition was 2.38%. For the compound `Cc1ccc(-n2nc3c(=O)n(C(C)C(=O)NCc4ccc5c(c4)OCO5)nc(C)c3c2C)cc1` (stereo not drawn), the inhibition was 48.1% (active).

On to `CC(=O)Nc1ccc(OC[C@@H](O)CN2CCC(C(O)(c3ccccc3)c3ccccc3)CC2)cc1`, for which the inhibition is -20.7%. Then `COc1ccc(CC(N)c2csc(NC(=O)Nc3ccc(C(C)C)cc3)n2)cc1` (stereo not drawn), with 15.8%.

For `O=C(CSc1nnc(-c2ccccn2)n1-c1ccccc1)Nc1ccc2cn[nH]c2c1`, the inhibition is 13.3%. Then `Clc1c(OCCCn2ccnc2)ccc2ccccc12`, with -3.68%. Take `C=CCN1C(=O)[C@@H](CC(=O)NCC2CCCCC2)[C@]2(C(=O)OC)CCCCC=C12`: the inhibition is 2.77%.

Take `COc1cc(/C=C/C(=O)n2cnc3ccccc32)cc(OC)c1OC`: the inhibition was 47.1% (active). Then `Cc1nc(C(=O)Nc2ccc(Cl)cc2)sc1C1(C)CC(c2ccccc2)=NO1` (stereo not drawn), with 5.05%. In the case of `OC[C@@H]1CN(Cc2ccc(-c3ccccc3)cc2)C[C@H](n2cnc3c(NC4CCCC4)ncnc32)O1`, the inhibition was 73.9% (active).

With `Cc1ccccc1CN1CCCCC(NC(=O)Nc2ccccc2F)C1=O` (stereo not drawn), the inhibition was 17.2%. `CCC(C)[C@@H](C(=O)OC)N(CCc1cn(Cc2ccccc2)nn1)S(=O)(=O)c1ccccc1Br` (stereo partly drawn): the inhibition is -9.93%.

In the case of `O=C(Nc1ccc(S(=O)(=O)NCC2CCCO2)cc1)c1ccc(F)cc1` (stereo not drawn), the inhibition is 45.5% (active). Regarding `O=C(Nc1ccc(CN2CCOCC2)cc1)c1cc(Cl)ccc1Cl`, the inhibition was 5.94%. `C=CCN(Cc1ccc2c(c1)OCO2)C(C#CC1CC1)C(C)(C)C` (stereo not drawn): the inhibition was 9.73%. On to `CCCC[C@H](C(=O)N(CC)c1ccccc1)[C@@H](O)c1ccc2ccccc2c1`, for which the inhibition is -0.42%. Take `COc1ccc(-c2nnc(SCC(=O)c3ccc4c(c3)OCCO4)o2)cc1`: the inhibition is 17.8%.

On to `Cc1ccc(Cn2cc(CN3[C@@H](CC(C)C)COc4ccc(Cl)cc4S3(=O)=O)nn2)cc1`, for which the inhibition is -4.67%. Then `O=C(CSc1nnc(-c2ccccn2)n1-c1ccc(Cl)cc1)Nc1ccccc1-c1ccccc1`, with 7.79%; and `N#CC(C#N)=CN=c1ccn(Cc2ccc(Cl)cc2Cl)cc1`, with 41.5% (active). As to `COc1ccc(CSc2nnc(SCC(=O)Nc3ccccc3C(F)(F)F)s2)cc1`, the inhibition was -6.32%.

On to `COc1ccc(NC(=O)C2Cc3c(-c4cccc(NC(C)=O)c4)ccnc3O2)cc1OC` (stereo not drawn), for which the inhibition was 45% (active). The same measure for `O=C(CNC(=O)c1ccccc1)OC(C(=O)Nc1cc([N+](=O)[O-])ccc1F)c1ccccc1` (stereo not drawn): 1.21%; for `COc1cc(SC)ccc1C(=O)Nc1nc(C)cs1`: 67.9% (active); for `COc1ccc(C(=O)OCCN(C)C2CN(Cc3cn(Cc4cccc(C)c4)nn3)S(=O)(=O)C2)cc1OC` (stereo not drawn): -14.5%. For `CCOc1ccc(OCc2ccc(C(=O)N(C)c3ccccc3)o2)cc1`, the inhibition was -8.76%. In the case of `COc1cc(CCC(=O)Nc2ccncc2Cl)cc(OC)c1OC`, the inhibition is -12.9%. Then `COC(=O)[C@H](C(C)C)N(CCCc1cn(Cc2ccccc2)nn1)S(=O)(=O)c1ccc(F)cc1Br`, with 9.49%.
